What all share (experiment): NCI-60 one-dose screen, 48 h (100 = growth as untreated, 0 = no growth, -100 = all killed)
For one assay, the system named is NCI-H23 lung. Particulars: 10 µM unless noted.
Another assay deals with NCI-H226 lung. As to conditions: 10 µM unless noted.
The test system of another assay is NCI-H322M lung. Particulars: 10 µM unless noted.
In the next assay the test system is HOP-62 NSCLC. As to conditions: 10 µM unless noted.
For a further assay, the system named is NCI-H460 lung. As to conditions: 10 µM unless noted.
The subject of the next assay is HOP-92 NSCLC. As to conditions: 10 µM unless noted.
Another assay deals with NCI-H522 lung. Particulars: 10 µM.
In a further assay the test system is 786-0 renal. Particulars: 10 µM unless noted.
The test system of the next assay is COLO 205 colon. Particulars: 10 µM unless noted.
Another assay relates to K-562 leukemia. As to conditions: 10 µM unless noted.
For the next assay, the system named is MALME-3M melanoma. As to conditions: 10 µM unless noted.
In another assay the test system is MDA-MB-231 breast. Particulars: 10 µM unless noted.
A further assay deals with SF-268 CNS. Particulars: 10 µM unless noted.
The test system of a further assay is SF-295 CNS. Particulars: 10 µM unless noted.
Another assay relates to SF-539 CNS. Particulars: 10 µM unless noted.
The next assay concerns UACC-257 melanoma. As to conditions: 10 µM unless noted.
Another assay deals with M14 melanoma. As to conditions: 10 µM unless noted.
In the next assay the test system is A549/ATCC NSCLC. Particulars: 10 µM unless noted.
The next assay has as its system DU-145 prostate. As to conditions: 10 µM unless noted.
The test system of the next assay is RXF 393 renal. Particulars: 10 µM unless noted.

About 83,000 compounds went through this panel and 20% of them were active in at least one assay; those are over-represented in the sample as a whole.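 For each line, cells grew in 96-well plates with the test compound present at a single concentration for 48 hours.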 Unmarked numbers belong to inactive results. Active and inactive are the calls of the source. Rule for the calls: active = growth percent below 10; inactive = the rest.

As for `COc1ccc2c(c1)CC/C(=C\c1ccc(OCC(=O)Nc3nc4ccccc4s3)cc1)C2=O`, the growth in the assay with NCI-H23 lung is 79.5%; with NCI-H226 lung, 90.4%; in the assay with NCI-H322M lung, 98.6%; in the assay with HOP-62 NSCLC, 83.2%; in the assay on NCI-H460 lung, 113%; with HOP-92 NSCLC, 61.1%. The growth in the assay on NCI-H522 lung is 85.4%; with 786-0 renal it was 92.3%; in the assay with COLO 205 colon, 122%; with K-562 leukemia, 84.7%; with MALME-3M melanoma, 92.5%; with MDA-MB-231 breast, 82.5%. Also, the growth is 89.6% in the assay with SF-268 CNS; 95% with SF-295 CNS; 73.7% in the assay on SF-539 CNS; 96.5% in the assay with UACC-257 melanoma; 89% in the assay with M14 melanoma.

On to `COC(=O)N/N=C/c1coc2ccc(Cl)cc2c1=O`, for which the growth with NCI-H23 lung is 99.4%; in the assay with NCI-H226 lung, 84.7%; in the assay on NCI-H322M lung, 99.2%; in the assay with HOP-62 NSCLC, 74.7%; in the assay on NCI-H460 lung, 102%; in the assay on HOP-92 NSCLC, 1.24% (active). The growth in the assay with A549/ATCC NSCLC is 103%; in the assay on 786-0 renal, 104%; with COLO 205 colon, 91.4%; in the assay on DU-145 prostate, 106%; with K-562 leukemia, 86.9%; in the assay on MALME-3M melanoma, 75.7%. The growth in the assay on MDA-MB-231 breast is 71.3%; with RXF 393 renal, 66.6%; with SF-268 CNS, 85.5%; in the assay with SF-295 CNS it was 93.6%; with SF-539 CNS, 99.8%; with UACC-257 melanoma, 111%.

On to `COc1ccc2ncccc2c1Cc1c(OC)ccc2ncccc12`, for which the growth with NCI-H23 lung is 80.1%; in the assay with NCI-H226 lung it was 80%; in the assay with NCI-H322M lung it was 96.6%; with HOP-62 NSCLC, 65%; in the assay with NCI-H460 lung, 82.4%; in the assay on HOP-92 NSCLC, 58.1%. Moreover, the growth was 64.5% in the assay on A549/ATCC NSCLC; 89.1% in the assay on 786-0 renal; 79.9% in the assay with COLO 205 colon; 91.5% in the assay with DU-145 prostate; 21.5% in the assay with K-562 leukemia; 55.9% in the assay with MALME-3M melanoma. In addition, the growth was 71.1% in the assay on MDA-MB-231 breast; 82.1% with RXF 393 renal; 84.2% with SF-268 CNS; 63.9% in the assay on SF-295 CNS; 75% in the assay on SF-539 CNS; 68.2% in the assay on UACC-257 melanoma. Moreover, the growth in the assay with M14 melanoma was 56.5%.

Consider `c1ccc(-c2n(Cc3ccc4ccccc4c3)cc[n+]2Cc2ccc3ccccc3c2)cc1`, for which the growth in the assay on NCI-H23 lung was -38.7% (active); in the assay with NCI-H226 lung, -9.03% (active); in the assay on NCI-H322M lung it was 8.84% (active); in the assay with HOP-62 NSCLC it was -44.8% (active); in the assay on NCI-H460 lung, -78.5% (active); with HOP-92 NSCLC, -69.6% (active). The growth in the assay on A549/ATCC NSCLC was 12.5%; in the assay on 786-0 renal, -80.7% (active); with COLO 205 colon, -79.1% (active); in the assay with DU-145 prostate it was 4.64% (active); with K-562 leukemia, -36.7% (active); in the assay with MALME-3M melanoma, -67.8% (active). The growth is -82.7% (active) with MDA-MB-231 breast; -84.7% (active) in the assay with RXF 393 renal; -58.2% (active) in the assay on SF-268 CNS; -51% (active) in the assay with SF-295 CNS; -34.7% (active) in the assay on SF-539 CNS; -57.1% (active) in the assay on UACC-257 melanoma. In addition, in the assay with M14 melanoma, the growth was -60.5% (active).

Regarding `CCn1cnc(C[C@H](NC(=O)[C@H](CCCCNC(=O)Nc2cc(C(F)(F)F)cc(C(F)(F)F)c2)NC(=O)Nc2cc(C(F)(F)F)cc(C(F)(F)F)c2)C(=O)OC)c1`, the growth in the assay with NCI-H23 lung is -65.8% [100 µM] (active); with NCI-H226 lung, 2.9% [100 µM] (active); in the assay on NCI-H322M lung it was 5.23% [100 µM] (active); in the assay with HOP-62 NSCLC it was -75.3% [100 µM] (active); in the assay with NCI-H460 lung, -41.1% [100 µM] (active); in the assay on HOP-92 NSCLC, -45.4% [100 µM] (active). The growth with A549/ATCC NSCLC was -75.3% [100 µM] (active); with 786-0 renal, -54.3% [100 µM] (active); with COLO 205 colon it was -100% [100 µM] (active); in the assay with DU-145 prostate, -69.5% [100 µM] (active); in the assay with K-562 leukemia, -80.2% [100 µM] (active); in the assay with MALME-3M melanoma, -69.6% [100 µM] (active). The growth in the assay on MDA-MB-231 breast was -100% [100 µM] (active); in the assay on RXF 393 renal, -47.2% [100 µM] (active); in the assay on SF-268 CNS, -53.5% [100 µM] (active); in the assay on SF-295 CNS it was -97.4% [100 µM] (active); in the assay with SF-539 CNS, -66.4% [100 µM] (active); in the assay with UACC-257 melanoma, -59.1% [100 µM] (active). For the same molecule, in the assay with M14 melanoma, the growth is -97.4% [100 µM] (active).

Consider `COC(=O)Nc1ccc2ccc3c(NC(=O)OC)ccc4ccc1c2c43` (tested in a mixture with another compound), for which the growth with NCI-H23 lung is 65%; with NCI-H226 lung it was 83.3%; in the assay with NCI-H322M lung, 65%; in the assay with HOP-62 NSCLC it was 48.5%; in the assay on NCI-H460 lung, 26.5%; with HOP-92 NSCLC it was 9.3% (active). The growth with A549/ATCC NSCLC is 41.2%; in the assay with 786-0 renal, 60%; in the assay with COLO 205 colon, 30.8%; with DU-145 prostate it was 86.9%; in the assay with K-562 leukemia, 25%; in the assay on MALME-3M melanoma, 68.8%. Also, the growth was 54.1% with MDA-MB-231 breast; 77.6% with RXF 393 renal; 67.7% with SF-268 CNS; 48.2% in the assay on SF-295 CNS; 50.7% with SF-539 CNS; 71.7% in the assay with UACC-257 melanoma. Besides, the growth in the assay on M14 melanoma is 25.4%.

Consider `Cc1cc(C)cc(S(=O)(=O)n2ccc(-c3ccc4c(c3)CCC(C)(C)O4)n2)c1`, for which the growth with NCI-H23 lung is 73.6%; with NCI-H226 lung, 66.8%; in the assay with NCI-H322M lung, 92%; with HOP-62 NSCLC, 116%; with NCI-H460 lung, 84.4%; in the assay on HOP-92 NSCLC it was 78.1%. In addition, the growth in the assay with A549/ATCC NSCLC was 80.8%; in the assay on 786-0 renal, 82.8%; in the assay with COLO 205 colon it was 103%; in the assay on DU-145 prostate, 89.8%; in the assay with K-562 leukemia, 85.7%; with MALME-3M melanoma it was 82.9%. For the same molecule, the growth in the assay with MDA-MB-231 breast is 93.5%; in the assay with RXF 393 renal it was 77.3%; with SF-268 CNS, 88.3%; with SF-295 CNS, 85%; with SF-539 CNS, 99.9%; in the assay with UACC-257 melanoma it was 89.6%. The growth with M14 melanoma is 82.7%.

For the molecule `N#Cc1c(NC(=O)c2ccco2)[n+]([O-])c2ccccc2[n+]1[O-]`, the growth with NCI-H23 lung was 110%; in the assay on NCI-H226 lung, 86.1%; with NCI-H322M lung, 103%; in the assay on HOP-62 NSCLC, 82.9%; in the assay on NCI-H460 lung it was 107%; with HOP-92 NSCLC, 164%. Besides, the growth in the assay on A549/ATCC NSCLC is 99.7%; with 786-0 renal it was 99.2%; in the assay on COLO 205 colon it was 105%; with DU-145 prostate, 95.5%; with K-562 leukemia, 84.9%; in the assay with MALME-3M melanoma it was 112%. In addition, the growth in the assay with MDA-MB-231 breast is 96.1%; with RXF 393 renal, 95.5%; with SF-268 CNS, 110%; in the assay on SF-295 CNS, 107%; with SF-539 CNS it was 84.4%; in the assay on UACC-257 melanoma, 102%. In the assay on M14 melanoma, the growth was 104%.

Values taken from PubChem BioAssay (NCI).
